Laboratory results taken from ChEMBL document CHEMBL3988442, “University of Dundee, Small-Polar-MMV Screening Library” (2021).
For some of these results: Measured potencies and affinities stand elsewhere.

Columns and labels:
Set-up in all cases: scale not given: direction of the effect not stated beside the values
[1] = molecular target: Protein translocase subunit SecA (Escherichia coli (strain K12)) (UniProt P10408); experiment: Assay to Identify E. coli SecA ATPase Inhibitors; assay type: functional; settings: 30 µM
Protein translocase subunit SecA (Escherichia coli (strain K12)), sequence (P10408 whole entry): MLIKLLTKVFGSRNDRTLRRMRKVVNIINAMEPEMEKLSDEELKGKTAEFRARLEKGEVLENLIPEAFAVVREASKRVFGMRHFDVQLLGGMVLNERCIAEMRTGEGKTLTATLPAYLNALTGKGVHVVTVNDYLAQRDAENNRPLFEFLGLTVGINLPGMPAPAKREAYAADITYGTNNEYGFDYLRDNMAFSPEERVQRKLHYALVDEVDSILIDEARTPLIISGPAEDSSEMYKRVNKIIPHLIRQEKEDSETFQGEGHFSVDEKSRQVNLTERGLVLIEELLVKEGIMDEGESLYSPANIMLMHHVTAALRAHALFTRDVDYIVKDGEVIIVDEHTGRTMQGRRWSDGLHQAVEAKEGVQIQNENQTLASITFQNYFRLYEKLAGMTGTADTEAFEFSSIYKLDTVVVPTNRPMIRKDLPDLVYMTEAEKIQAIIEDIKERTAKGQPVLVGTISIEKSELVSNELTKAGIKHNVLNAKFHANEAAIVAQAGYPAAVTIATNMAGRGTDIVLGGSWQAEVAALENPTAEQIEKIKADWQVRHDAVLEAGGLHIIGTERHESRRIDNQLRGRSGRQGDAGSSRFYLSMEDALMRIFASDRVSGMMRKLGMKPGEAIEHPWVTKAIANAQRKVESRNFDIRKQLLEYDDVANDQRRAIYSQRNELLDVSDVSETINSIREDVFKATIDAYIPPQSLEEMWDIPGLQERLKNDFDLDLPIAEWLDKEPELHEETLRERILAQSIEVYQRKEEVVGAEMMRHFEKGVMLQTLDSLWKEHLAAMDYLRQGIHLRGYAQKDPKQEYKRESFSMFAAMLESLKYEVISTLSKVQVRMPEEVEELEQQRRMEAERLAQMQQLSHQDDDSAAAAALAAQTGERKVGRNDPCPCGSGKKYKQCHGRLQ

[2] = molecular target: T1, Ubiquitin-activating enzyme e1, putative (Leishmania donovani (strain BPK282A1)) (UniProt E9BSI1); experiment: Leishmania donovani Ubiquitin Activating Enzyme (LdE1); assay type: functional; settings: 30 µM
T1 sequence (whole entry): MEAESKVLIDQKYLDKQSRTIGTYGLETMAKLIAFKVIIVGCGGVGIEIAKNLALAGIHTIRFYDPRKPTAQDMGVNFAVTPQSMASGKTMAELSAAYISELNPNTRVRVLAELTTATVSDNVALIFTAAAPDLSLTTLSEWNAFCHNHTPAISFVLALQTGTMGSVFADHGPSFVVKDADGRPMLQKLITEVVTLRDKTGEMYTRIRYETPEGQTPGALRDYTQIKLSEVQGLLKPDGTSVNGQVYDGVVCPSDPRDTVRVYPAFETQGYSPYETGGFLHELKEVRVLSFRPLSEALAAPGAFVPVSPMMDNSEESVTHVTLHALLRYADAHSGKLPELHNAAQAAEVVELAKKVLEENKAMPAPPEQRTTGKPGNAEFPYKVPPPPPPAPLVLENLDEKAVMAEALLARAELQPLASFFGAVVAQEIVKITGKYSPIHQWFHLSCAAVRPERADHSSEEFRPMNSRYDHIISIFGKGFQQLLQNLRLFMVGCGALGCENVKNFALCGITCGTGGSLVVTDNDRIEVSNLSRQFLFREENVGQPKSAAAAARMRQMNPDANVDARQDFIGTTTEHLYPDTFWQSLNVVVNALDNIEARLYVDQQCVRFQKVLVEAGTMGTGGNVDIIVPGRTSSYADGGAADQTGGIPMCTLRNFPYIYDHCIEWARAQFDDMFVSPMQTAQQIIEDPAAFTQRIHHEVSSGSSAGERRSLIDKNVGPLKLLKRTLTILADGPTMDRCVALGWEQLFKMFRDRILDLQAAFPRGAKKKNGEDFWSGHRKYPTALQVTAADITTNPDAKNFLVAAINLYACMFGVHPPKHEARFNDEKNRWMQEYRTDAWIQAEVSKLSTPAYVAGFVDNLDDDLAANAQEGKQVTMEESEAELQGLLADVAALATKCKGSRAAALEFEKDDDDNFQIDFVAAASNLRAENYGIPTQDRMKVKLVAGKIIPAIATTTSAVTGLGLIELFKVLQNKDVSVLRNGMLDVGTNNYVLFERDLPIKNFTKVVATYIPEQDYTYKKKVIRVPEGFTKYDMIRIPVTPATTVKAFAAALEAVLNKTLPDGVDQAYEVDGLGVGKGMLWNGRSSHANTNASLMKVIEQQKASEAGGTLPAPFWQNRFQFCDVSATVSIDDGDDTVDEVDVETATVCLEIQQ

[3] = molecular target: AMP-activated protein kinase, AMPK (Homo sapiens) (UniProt P54646+O43741+P54619+Q9UGJ0+Q9Y478+Q13131+Q9UGI9); experiment: AMP-dependent Kinase enzyme assay. An in vitro enzyme assay that detects ADP turnover that is directly proportional to AMPK activity. This uses naive AMPK that is activated during the assay with MK-8722; assay type: functional; settings: 30 µM
[4] = molecular target: Sialic acid-binding Ig-like lectin 9 (Homo sapiens) (UniProt Q9Y336); experiment: Hs-Siglec9 ALPHAscreen SOP 20170721; settings: 10 µM
Sialic acid-binding Ig-like lectin 9 (Homo sapiens), sequence (Q9Y336 whole entry): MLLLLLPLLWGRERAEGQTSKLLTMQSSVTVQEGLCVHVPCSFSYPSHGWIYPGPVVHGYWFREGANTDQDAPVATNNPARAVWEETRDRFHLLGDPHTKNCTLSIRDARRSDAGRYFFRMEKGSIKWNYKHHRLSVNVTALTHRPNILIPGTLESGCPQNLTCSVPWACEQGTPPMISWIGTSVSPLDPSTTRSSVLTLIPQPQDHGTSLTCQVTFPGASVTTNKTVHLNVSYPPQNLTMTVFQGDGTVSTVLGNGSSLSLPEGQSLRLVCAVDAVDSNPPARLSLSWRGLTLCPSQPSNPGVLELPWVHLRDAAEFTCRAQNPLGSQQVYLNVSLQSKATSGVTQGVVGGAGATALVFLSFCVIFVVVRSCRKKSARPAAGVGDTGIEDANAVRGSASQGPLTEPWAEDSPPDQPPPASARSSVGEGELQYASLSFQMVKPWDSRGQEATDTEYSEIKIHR

[5] = tested on: Trypanosoma cruzi; experiment: Trypanosoma cruzi phosphomannomutase and mannose-1-phosphate guanylyltransferase assay; assay type: functional; settings: 10 µM
[6] = molecular target: T2, Arginase-2, mitochondrial (Homo sapiens) (UniProt P78540); experiment: in vitro enzyme assay to detect the production of urea directly proportional to the activity of Arginase II; assay type: functional; settings: 33.3 µM; note: in the data most compounds retested in dose-response had high values
T2 sequence (whole entry): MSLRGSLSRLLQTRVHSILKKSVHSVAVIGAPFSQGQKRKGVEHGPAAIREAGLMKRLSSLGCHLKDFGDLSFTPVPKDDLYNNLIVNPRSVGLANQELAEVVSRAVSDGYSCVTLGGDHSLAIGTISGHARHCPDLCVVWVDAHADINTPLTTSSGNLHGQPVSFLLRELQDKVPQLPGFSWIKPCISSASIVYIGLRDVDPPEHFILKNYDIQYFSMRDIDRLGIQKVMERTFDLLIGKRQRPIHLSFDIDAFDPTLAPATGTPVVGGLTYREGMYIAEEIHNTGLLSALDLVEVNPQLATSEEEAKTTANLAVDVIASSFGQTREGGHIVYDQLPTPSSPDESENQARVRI

[7] = molecular target: T3, Proteasome subunit beta (Trypanosoma cruzi) (UniProt O96673); experiment: Trypanosoma cruzi proteasome chymotrypsin-like activity (TcProtChymo) assay.; note: in the data most compounds retested in dose-response had high values; assay type: functional; settings: 9.37 µM
T3 sequence (whole entry): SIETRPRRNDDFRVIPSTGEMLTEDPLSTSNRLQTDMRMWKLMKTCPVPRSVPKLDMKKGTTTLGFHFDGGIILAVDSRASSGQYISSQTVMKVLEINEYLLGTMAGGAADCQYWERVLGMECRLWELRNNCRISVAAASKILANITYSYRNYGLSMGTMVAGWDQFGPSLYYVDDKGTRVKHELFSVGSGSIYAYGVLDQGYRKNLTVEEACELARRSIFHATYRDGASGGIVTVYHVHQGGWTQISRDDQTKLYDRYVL

[8] = species: Homo sapiens; experiment: To identify inhibition of the IFN signalling (Jak-Stat) pathway via expression of an eGFP reporter gene under the control of an IFN-stimulated response element (ISRE) containing MxA promoter.; assay type: functional; settings: 30 µM
[9] = molecular target: T4, Tyrosyl-tRNA synthetase, putative (Trypanosoma cruzi (strain CL Brener)) (UniProt Q4DSP6); experiment: Trypanosoma cruzi tyrosyl tRNA synthetase (TcYRS) _High Tyrosine SOP; assay type: functional; settings: 30 µM; note: in the data most compounds retested in dose-response had high values
T4 sequence (whole entry): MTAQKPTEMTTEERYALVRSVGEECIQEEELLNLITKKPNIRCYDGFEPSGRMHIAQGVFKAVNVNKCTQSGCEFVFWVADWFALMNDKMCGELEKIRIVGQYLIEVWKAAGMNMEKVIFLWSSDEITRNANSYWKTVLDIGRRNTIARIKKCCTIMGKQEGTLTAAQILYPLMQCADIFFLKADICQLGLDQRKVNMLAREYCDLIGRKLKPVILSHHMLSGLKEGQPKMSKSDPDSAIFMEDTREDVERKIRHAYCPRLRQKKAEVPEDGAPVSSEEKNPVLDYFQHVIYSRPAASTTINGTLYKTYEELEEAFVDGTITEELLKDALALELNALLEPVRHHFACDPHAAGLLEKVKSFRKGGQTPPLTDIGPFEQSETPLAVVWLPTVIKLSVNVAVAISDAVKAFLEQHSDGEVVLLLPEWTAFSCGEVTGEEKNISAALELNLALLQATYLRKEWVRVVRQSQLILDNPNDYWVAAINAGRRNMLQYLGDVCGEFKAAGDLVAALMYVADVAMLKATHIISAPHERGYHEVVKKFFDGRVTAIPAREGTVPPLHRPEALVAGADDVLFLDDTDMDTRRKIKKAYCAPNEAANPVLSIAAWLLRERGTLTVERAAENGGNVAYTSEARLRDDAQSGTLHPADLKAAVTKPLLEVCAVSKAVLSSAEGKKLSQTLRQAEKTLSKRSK

[10] = molecular target: T4, Tyrosyl-tRNA synthetase, putative (Trypanosoma cruzi (strain CL Brener)); experiment: Trypanosoma cruzi tyrosyl tRNA synthetase (TcYRS) SOP; assay type: functional; settings: 30 µM
[11] = molecular target: Chromo domain-containing protein 1 (Saccharomyces cerevisiae (strain ATCC 204508 / S288c) (Baker's yeast)) (UniProt P32657); experiment: ScCHD-1 Enzyme Inhibition Assay; assay type: functional; settings: 30 µM; note: in the data most compounds retested in dose-response had high values
Chromo domain-containing protein 1 (Saccharomyces cerevisiae (strain ATCC 204508 / S288c) (Baker's yeast)), sequence (P32657 whole entry, the tested form may be a part): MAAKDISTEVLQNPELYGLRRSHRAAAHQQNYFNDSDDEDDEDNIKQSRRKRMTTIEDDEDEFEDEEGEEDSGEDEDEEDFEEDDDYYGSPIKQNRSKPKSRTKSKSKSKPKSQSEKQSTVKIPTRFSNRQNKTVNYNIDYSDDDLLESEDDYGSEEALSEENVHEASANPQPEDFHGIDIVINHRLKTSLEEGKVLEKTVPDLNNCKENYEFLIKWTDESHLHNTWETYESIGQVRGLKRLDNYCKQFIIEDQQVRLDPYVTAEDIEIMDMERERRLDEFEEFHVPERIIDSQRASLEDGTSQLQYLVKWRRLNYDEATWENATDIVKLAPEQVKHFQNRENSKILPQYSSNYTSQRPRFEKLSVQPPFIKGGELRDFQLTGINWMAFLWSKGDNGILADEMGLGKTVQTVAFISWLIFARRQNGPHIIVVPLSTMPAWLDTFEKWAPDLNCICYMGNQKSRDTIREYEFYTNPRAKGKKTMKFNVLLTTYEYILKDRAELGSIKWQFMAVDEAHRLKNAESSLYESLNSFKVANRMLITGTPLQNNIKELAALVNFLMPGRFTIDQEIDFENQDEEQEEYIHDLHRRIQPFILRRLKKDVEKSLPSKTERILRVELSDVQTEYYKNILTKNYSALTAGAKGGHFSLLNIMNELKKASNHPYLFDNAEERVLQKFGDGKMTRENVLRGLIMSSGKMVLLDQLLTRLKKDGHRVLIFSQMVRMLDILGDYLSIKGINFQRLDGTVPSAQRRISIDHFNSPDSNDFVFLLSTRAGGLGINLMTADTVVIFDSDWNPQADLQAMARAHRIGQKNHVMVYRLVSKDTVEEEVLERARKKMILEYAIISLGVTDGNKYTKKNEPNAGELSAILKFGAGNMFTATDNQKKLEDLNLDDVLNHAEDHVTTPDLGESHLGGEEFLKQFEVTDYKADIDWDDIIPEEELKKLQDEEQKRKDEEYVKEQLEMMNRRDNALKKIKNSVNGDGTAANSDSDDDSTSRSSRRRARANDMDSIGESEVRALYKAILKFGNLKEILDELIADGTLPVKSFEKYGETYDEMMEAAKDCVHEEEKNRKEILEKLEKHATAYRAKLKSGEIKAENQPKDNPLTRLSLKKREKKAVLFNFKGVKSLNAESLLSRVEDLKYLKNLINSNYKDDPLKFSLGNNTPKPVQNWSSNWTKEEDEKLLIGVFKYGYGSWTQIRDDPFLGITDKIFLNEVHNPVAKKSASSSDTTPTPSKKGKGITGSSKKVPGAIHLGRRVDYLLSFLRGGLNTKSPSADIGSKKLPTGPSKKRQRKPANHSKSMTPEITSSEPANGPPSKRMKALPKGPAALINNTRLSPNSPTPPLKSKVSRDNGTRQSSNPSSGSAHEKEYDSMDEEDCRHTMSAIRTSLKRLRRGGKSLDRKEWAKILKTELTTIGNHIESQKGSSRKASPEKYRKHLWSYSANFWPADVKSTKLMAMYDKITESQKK

Structure (SMILES): c1ccc(Cn2cc3c(n2)C(COCC2CC2)OCC3)nc1 (stereo not drawn)
- Percent Effect [1]: 3.09%
- Percent Effect [2]: 10.4%
- Percent Effect [3]: -0.118%
- Percent Effect [4]: -14.8%
- Percent Effect [5]: -4.24%
- Percent Effect [6]: 3.23%
- Percent Effect [7]: 12.4%
- Percent Effect [8]: 8.69%
- Percent Effect [9]: 1.06%
- Percent Effect [10]: 6.41%
- Percent Effect [11]: -7.74%

Structure (SMILES): COCC1CCN(C(=O)c2cccc(S(=O)(=O)NC3CCCC3)c2)C1 (stereo not drawn)
- Percent Effect [1]: 1.68%
- Percent Effect [2]: 16.2%
- Percent Effect [3]: -0.427%
- Percent Effect [4]: 10.5%
- Percent Effect [5]: 1.66%
- Percent Effect [6]: 10.2%
- Percent Effect [7]: 17.4%
- Percent Effect [8]: 13.5%
- Percent Effect [9]: 5.38%
- Percent Effect [10]: 21%
- Percent Effect [11]: -13.4%

Structure (SMILES): CCN(C)S(=O)(=O)N(CC)Cc1ccc2c(c1)OCO2
- Percent Effect [1]: -5.09%
- Percent Effect [2]: 15.6%
- Percent Effect [3]: 0.454%
- Percent Effect [4]: 4.35%
- Percent Effect [5]: -4.49%
- Percent Effect [6]: 1.42%
- Percent Effect [7]: 8.11%
- Percent Effect [8]: 11.3%
- Percent Effect [9]: 4.85%
- Percent Effect [10]: 19.5%
- Percent Effect [11]: -8.91%

Structure (SMILES): Cn1cnnc1C1CCCN(C(=O)NCCOc2ccccc2)C1 (stereo not drawn)
- Percent Effect [1]: -3.04%
- Percent Effect [2]: 23.4%
- Percent Effect [3]: 1.73%
- Percent Effect [4]: -22.3%
- Percent Effect [5]: 4.8%
- Percent Effect [6]: -1.47%
- Percent Effect [7]: 15.9%
- Percent Effect [8]: 16.1%
- Percent Effect [9]: 5.71%
- Percent Effect [10]: 21.2%
- Percent Effect [11]: -12%

Structure (SMILES): Cn1nc(CNC(=O)C2COc3ccccc3O2)cc1C1CC1 (stereo not drawn)
- Percent Effect [1]: -5.12%
- Percent Effect [2]: -2.6%
- Percent Effect [3]: 21.3%
- Percent Effect [4]: -1.75%
- Percent Effect [5]: -3.85%
- Percent Effect [6]: -3.23%
- Percent Effect [7]: 8.36%
- Percent Effect [8]: 1.88%
- Percent Effect [9]: 0%
- Percent Effect [10]: -6.41%
- Percent Effect [11]: -1.13%

Structure (SMILES): CN(C)C(=O)CS(=O)(=O)Cc1cc(Cl)c2c(c1)OCCCO2
- Percent Effect [1]: -5%
- Percent Effect [2]: 18.4%
- Percent Effect [3]: 2.36%
- Percent Effect [4]: -11.3%
- Percent Effect [5]: -4.2%
- Percent Effect [6]: 3.24%
- Percent Effect [7]: 6.68%
- Percent Effect [8]: 3.48%
- Percent Effect [9]: 1.48%
- Percent Effect [10]: -8.64%
- Percent Effect [11]: -7.42%

Structure (SMILES): Cc1ncsc1C(=O)NCCSCc1cccs1
- Percent Effect [1]: -1.5%
- Percent Effect [2]: 2.7%
- Percent Effect [3]: -1.07%
- Percent Effect [4]: 13.7%
- Percent Effect [5]: 3.44%
- Percent Effect [6]: -3.14%
- Percent Effect [7]: 7.9%
- Percent Effect [8]: 16.5%
- Percent Effect [9]: 0%
- Percent Effect [10]: 11%
- Percent Effect [11]: -5.27%

Structure (SMILES): COc1cc(C(=O)Nc2c(C)noc2C)ccc1C
- Percent Effect [1]: -3.57%
- Percent Effect [2]: 17.7%
- Percent Effect [3]: 2.44%
- Percent Effect [4]: 6.13%
- Percent Effect [5]: 3.87%
- Percent Effect [6]: -4.56%
- Percent Effect [7]: 1.88%
- Percent Effect [8]: 18.6%
- Percent Effect [9]: 4.43%
- Percent Effect [10]: 16.5%
- Percent Effect [11]: -5.84%
